# A number with no mark means an inactive call.
# Test system: HCC1569
# Assay: H1.0 immunofluorescence intensity relative to DMSO (% of DMSO); higher = stronger H1.0 induction, active = 140 or more
# Settings: concentration: 10 µM; 24 h
# In short: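 H1.0 nuclear intensity or cell number is stated as percent of the plate control, based on the median of replicates, and HCC1569 values were smoothed for positional effects. These came from HCC1569 and TDF cells treated with compounds at 10 µM for 24 h at 37 °C in triplicate, then fixed in 3.7% formaldehyde and stained with a rabbit anti-H1.0 antibody, an AlexaFluor 647 secondary and DAPI.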
# 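Also: TDF is a line of transformed human dermal fibroblasts of mesenchymal origin.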
row,Compound,H1.0 immunofluorescence intensity
1,Cl.Nc1cc(Nc2ccc(S(N)(=O)=O)cc2)ncn1,102
2,COc1ccc2c(c1OC)C(=O)OC2C1c2c(cc3c(c2OC)OCO3)CCN1C (racemic),94.1
3,CC1C2CCC3C4CC=C5CC(N(C)C)CCC5(C)C4CCC32CN1C (stereo not drawn) [Conessine],113
4,CC(C)C(CO)Nc1nc(Nc2ccc(C(=O)O)c(Cl)c2)c2ncn(C(C)C)c2n1 (stereo not drawn),115
5,"Cc1ccc(Cl)c(Nc2ccccc2C(=O)[O-])c1Cl.[Na+] [sodium 2-(2,6-dichloro-3-methylanilino)benzoate]",102
6,Cl.O=C1NCC2(CCN(CCc3ccccc3)CC2)O1 [Fenspiride hydrochloride],91
7,Cl.Cl.NCCC(=O)NCCc1cnc[nH]1 [Carcinine dihydrochloride],88.5
8,CCCCCC(O)C=CC=O (racemic),106
9,COC(=O)c1sccc1S(=O)(=O)Nc1ccc(Nc2ccccc2)cc1OC,112
10,O=C1NCN(c2ccccc2)C12CCN(CCCC(c1ccc(F)cc1)c1ccc(F)cc1)CC2 [Fluspirilene],126
11,O=C(Nc1c(Cl)cncc1Cl)c1ccc(OC(F)F)c(OCC2CC2)c1,101
12,"O.c1cnc2c(c1)ccc1cccnc12 [1,10-Phenanthroline monohydrate]",93.9
13,CCN1CCc2nc(N)oc2CC1.Cl.Cl [B-HT 933 dihydrochloride],87.2
14,COC1CC(OC2C(C)C(=O)OC(C)C(C)C(OC(C)=O)C(C)C(=O)C3(CO3)CC(C)C(OC3OC(C)CC(N(C)C)C3OC(C)=O)C2C)OC(C)C1OC(C)=O (stereo not drawn) [Troleandomycin],94.6
15,CSc1nc(-c2ccnc(NC(C)c3ccccc3)c2)c(-c2ccc(F)cc2)[nH]1 (stereo not drawn) [p38 MAP Kinase Inhibitor III],113
16,COc1cc2ncnc(Nc3ccc(OCc4ccccc4)cc3)c2cc1OC [EGFR/ErbB-2 Inhibitor],121
17,O=C(Nc1cccc(C(F)(F)F)c1)Nc1cc(S(=O)(=O)NC2CC2)ccc1-c1ccsc1,130
18,CCCCCCCCCCCC=CCCCCC(=O)O [6(Z)-Octadecenoic acid],97.5
19,CCCCCC=CCC=CCC=CCCCCC(=O)O [γ-Linolenic acid (18:3 n-6)],98.8
20,CCOc1cc2ncnc(Nc3cccc(Br)c3)c2cc1OCC [Compound 56],144 (active)
21,COc1ccc(CN(CCN(C)C)c2ccccn2)cc1.O=C(O)C=CC(=O)O [Pyrilamine maleate],100
22,Cl.Cl.O=C(O)COCCN1CCN(C(c2ccccc2)c2ccc(Cl)cc2)CC1 (stereo not drawn) [Cetirizine 2HCl],104
23,"COC(=O)[C@@H](N)Cc1ccc(O)c(O)c1.Cl [L-3,4-Dihydroxyphenylalanine methyl ester hydrochloride]",96.8
24,NC(=O)c1cc[n+](CC2=C(C(=O)[O-])N3C(=O)C(NC(=O)C(c4ccccc4)S(=O)(=O)[O-])C3SC2)cc1.[Na+] (stereo not drawn) [Cefsulodin sodium salt hydrate],94.3
25,CCCCN1CCC(n2c(=O)[nH]c3ccccc32)CC1.O=C(O)C(=O)O [NS 521 oxalate],98.3
26,Cc1[nH]c2ccccc2c1CCNC(=O)c1ccccc1F [2-fluoro-N-[2-(2-methyl-1H-indol-3-yl)ethyl]benzamide],93.6
27,CC(=O)OC1(C(C)=O)CCC2C3C=C(Cl)C4=CC(=O)C5CC5C4(C)C3CCC21C (stereo not drawn) [Cyproterone Acetate],99.8
28,CC(=O)OC1(C(C)=O)CCC2C3C=C(C)C4=CC(=O)CCC4(C)C3CCC21C (stereo not drawn) [Megestrol Acetate],104
